Bioassay records: PubChem BioAssay, National Center for Advancing Translational Sciences (NCATS)
IL1B secr inh = inflammasome signaling inhibition, IL-1 beta readout. AID 743279. THP-1 LPS/ATP IL-1B secretion, AlphaLISA, 16 h; hits give low values. 4.7% of 360,000 active. activity change, % at 57.5 µM; in the data active means activity change below about -50%; inconclusive means mostly about -30% to -49%; further: on the % scale 0 is the no-effect control and ±100 the full control effect
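THP-1 cells pretreated 1 hr with compounds (up to 57.5 uM final), then stimulated with LPS (250 ng/mL final) plus ATP (1.25 mM final); secreted IL-1B measured by AlphaLISA after 16 hr, decreased signal indicating inhibition.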
TDP1 cell noCPT = qHTS for Inhibitors of human tyrosyl-DNA phosphodiesterase 1 (TDP1): qHTS in cells in absence of CPT. DT40 Tdp1-/- hTDP1 cells, no CPT, ATP luminescence, 48 h. Potency, µM (highest dose often 46.2 µM), without a hit: at the top dose activity change, negative = growth inhibition, usual class: inhibitors. 15% of 420,000 active; further: potency means the concentration at half of the fitted maximal effect; on the % scale 0 is the no-effect control and ±100 the full control effect; nearly all actives have a fitted effect of over 55% in size
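Camptothecin absent (DMSO only). Human TDP1-complemented DT40 knockout cells, 400 cells/well, 37 °C for minimum 48 hr; ATP measured via CellTiter-Glo, 30 min dark incubation, luminescence.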
D3 ag = D3 dopamine receptor (human) agonism; P35462; D3R DiscoveRx beta-arrestin cells, luminescence, 90 min; max activation, %; 0.58% of 410,000 active; in the data active means max activation above about 30%; further: 0% is about no effect
Target sequence (P35462 whole entry, looked up): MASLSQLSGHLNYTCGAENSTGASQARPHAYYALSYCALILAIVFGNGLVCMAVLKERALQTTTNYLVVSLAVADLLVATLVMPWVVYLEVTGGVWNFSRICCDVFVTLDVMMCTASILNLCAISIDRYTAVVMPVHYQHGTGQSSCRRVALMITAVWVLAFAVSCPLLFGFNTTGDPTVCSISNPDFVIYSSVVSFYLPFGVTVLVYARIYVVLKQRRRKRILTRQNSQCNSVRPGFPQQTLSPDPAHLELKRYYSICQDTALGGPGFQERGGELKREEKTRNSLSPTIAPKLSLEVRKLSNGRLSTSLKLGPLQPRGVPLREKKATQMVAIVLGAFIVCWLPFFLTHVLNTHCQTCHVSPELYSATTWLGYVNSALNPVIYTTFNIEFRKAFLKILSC
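Agonist mode: compounds and dopamine controls were applied to plated cells for 90 min at 37 degrees C after an overnight attachment at 1500 cells/well. Luminescent read-out followed 30 - 60 minutes at room temperature with DiscoveRx detection reagent.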
DT40 TDP1 CPT = growth inhibition of DT40 Tdp1-/-;hTDP1 cells with camptothecin (screen for TDP1 inhibitors); chicken DT40 Tdp1-/-;hTDP1 cells + 20 nM CPT, ATP luminescence, 48 h; Potency, µM (top dose mostly 46.2 µM), for inactives: at the highest dose activity change, negative = growth inhibition, actives largely listed as inhibitors; 12% of 420,000 active; AID 686979; further: potency means the concentration at half of the fitted maximal effect; on the % scale 0 is the no-effect control and ±100 the full control effect; nearly all actives have a fitted effect of over 55% in size
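Cell growth measured by CellTiter-Glo luminescence after a minimum 48 h, 37 C compound exposure with 20 nM CPT in Tdp1-knockout DT40 cells stably expressing hTDP1, seeded 400/well; qHTS titration format.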
ClpP mod = qHTS Assay for Activators of ClpP; ATP-dependent Clp protease proteolytic subunit (Bacillus subtilis (strain 168)), P80244; purified B. subtilis ClpP, FRET peptide cleavage, 20 min; Potency, µM (top dose mostly 57.5 µM), for inactives: at the top dose activity change, negative = active; 1.9% of 340,000 active; AID 651965, 2013; active means well fitted falling curve with a large enough effect; inconclusive means small, poorly fitted or top-dose-only effect; inactive means no such curve, though single readings can be large or run the other way; further: potency means the concentration at half of the fitted maximal effect; the source files actives as falling curves though it sought activators and does not explain the sign; nearly all actives have a fitted effect of over 65% in size
Target sequence (P80244 whole entry, looked up): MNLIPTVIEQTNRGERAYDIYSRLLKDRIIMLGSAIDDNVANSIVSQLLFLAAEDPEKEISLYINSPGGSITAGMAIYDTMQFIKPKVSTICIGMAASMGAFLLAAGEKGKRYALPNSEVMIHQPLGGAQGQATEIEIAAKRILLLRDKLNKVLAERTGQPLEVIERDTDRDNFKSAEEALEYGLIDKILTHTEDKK
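FRET quenching reversal measured ClpP activation: 10 microg/mL B. subtilis ClpP at pH 8 with the FRET-FV decapeptide, read at 430 nm after 320 nm excitation. The 20-min minus 0-min signal was scaled between DMSO/no-enzyme wells and ADEP (5.8 microM final).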
D3 antag = D3 dopamine receptor (human) antagonism; P35462; D3R cells, DiscoveRx beta-arrestin luminescence, antagonist mode; hits give low values; max response, negative = inhibition, %; 2.5% of 360,000 active; AID 652054; in the data active means max response below about -50%; inconclusive means no clear call, values can overlap the other calls; further: on the % scale 0 is the no-effect control and ±100 the full control effect
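Cells plated overnight at 1500 cells/well, then exposed to library compounds with dopamine controls for 90 minutes at 37 degrees C. DiscoveRx reagent added for 30–60 minutes at room temperature; luminescence read, quantitative HTS format.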
* hit, by the source's call; ? = inconclusive; nt = no result shown. Rows were chosen to be rich in hits. Some 21% of all compounds tested hit in one or more screens of this group. Unless noted, the call rests on the fitted dose curve; in most records, active means well fitted inhibition curve with a large enough effect; inconclusive means small, poorly fitted or top-dose-only effect; inactive means flat fitted curve, though single readings scatter.

SMILES	IL1B secr inh	TDP1 cell noCPT	D3 ag	DT40 TDP1 CPT	ClpP mod	D3 antag
CCOc1ccc(C(NC(=O)CC)c2c(O)ccc3ccccc23)cc1 (configuration not stated)	4.5	?	-1.3	-81.6%	?	-17.5
O=c1oc2cc(O)ccc2cc1-c1nc2c(s1)CCc1ccccc1-2	17.5	?	0.4	?	20µM*	84.1
COc1cc(OC)c(OC)cc1CN1CCc2nc(Nc3ccc4c(c3)OCCO4)ncc2C1	nt	?	-13.8	16.4µM*	-6.2%	nt
O=C(c1ccc([N+](=O)[O-])cc1[N+](=O)[O-])N1CCc2ccccc21	49.3	?	-13.2	?	nt	-51.0*
O=C1CN(C(=O)COC(=O)c2ccco2)c2ccccc2N1	-0.3	-2.9%	-8.0	-3.8%	1.9%	3.9
CCCc1cc2c(=O)c(-c3ccc4c(c3)OCCO4)coc2cc1OS(C)(=O)=O	-53.6*	?	13.4	?	-2.2%	36.7
O=C(COC(=O)CCNS(=O)(=O)c1ccccc1)NC(=O)Cc1ccccc1	21.9	20.1%	-5.8	-5.8%	0.5%	3.4
CSc1ccc(-c2nc3ccc(C)cn3c2Nc2ccccc2C)cc1	nt	6.6%	0.6	-18.3%	3.55µM*	nt
Cc1ccc(NC(=O)CSc2nc(=O)n(CCCN3CCOCC3)c3c2CCCC3)c(C)c1	0.8	-7.4%	0.1	4.8%	1.1%	54.7
CCOc1ccccc1N1CC(C(=O)Nc2cccc(S(=O)(=O)N3CCCCC3)c2)CC1=O (configuration not stated)	-26.7	23.1µM*	-6.2	?	0.1%	-17.0
CCN(CC)CC(O)Cn1c(C)c(-c2ccccc2)c2cc([N+](=O)[O-])ccc21 (configuration not stated)	-76.6*	9.2µM*	-6.6	20.6µM*	nt	?
O=C(Nc1cc(Cl)ccc1Cl)c1cc(S(=O)(=O)N2CCCc3ccccc32)ccc1F	nt	?	-6.5	23.1µM*	0.1%	nt
COc1cc(OC)c2c(-c3cccc(/C=C/c4ccc(F)cc4)c3)cc(=O)oc2c1	2.7	18.4µM*	10.3	20.6µM*	?	-1.0
COc1cc2c(cc1OC)C(c1cccs1)N(C(=O)C(C)C)CC2 (configuration not stated)	10.2	-25.6%	-10.9	?	-1.8%	21.6
O=C(NCc1ccc(F)cc1)c1cc(C2CCCN(C(=O)CCCc3ccccc3)C2)on1 (configuration not stated)	?	?	-4.4	23.1µM*	0.0%	14.5
COC(=O)c1ccc(NC(=S)NCCc2ccccc2)cc1	83.3	?	-4.6	?	0.0%	12.9
O=C(CCc1nnc(Cc2ccc(-c3ccccc3)cc2)o1)NCC1CC1	-1.6	-26.9%	5.5	-20.5%	nt	2.1
NNC(=O)C(Cc1cnc[nH]1)NC(=O)OCc1ccccc1 (configuration not stated)	-3.0	7.1%	3.9	9.6%	0.3%	8.4
CCOC(=O)N1CCN(C(=O)CSc2nnc(-c3cccc(OC)c3)o2)CC1	5.2	23.1µM*	1.7	16.4µM*	-2.8%	12.2
Cc1ccccc1CN1CCCC(C(=O)Nc2ccc(-c3ccn[nH]3)cc2)C1 (configuration not stated)	?	?	-14.7	16.4µM*	-11.8%	?
Cc1ncc(CN2CCCC(C(=O)Nc3ccc(-c4cccc(F)c4)cc3)C2)cn1 (configuration not stated)	-87.4*	?	3.3	14.6µM*	0.4%	0.2
Cc1nn(CC(=O)Nc2ccc3c(c2)nc(CCN2CCCCC2)n3C)c(=O)c2ccccc12	-12.4	?	-36.3	11.2µM*	-14.3%	?
CCN1CCN(S(=O)(=O)c2ccc(Cl)c(C(=O)N(C)Cc3ccc(C(C)(C)C)cc3)c2)CC1	-1.1	11.6µM*	-22.4	?	-0.1%	?
COc1cccc(-n2nnc(-c3nc(-c4ccccc4F)no3)c2C)c1	nt	?	6.4	?	-0.2%	nt
O=C(NC(=S)NNC(=O)c1cccs1)c1ccccc1	83.9	14.6µM*	0.8	?	1.6%	-11.2
SMILES	IL1B secr inh	TDP1 cell noCPT	D3 ag	DT40 TDP1 CPT	ClpP mod	D3 antag
CCCCCN(C(=O)COC(=O)c1ccc(C)cc1)c1c(N)n(CCCC)c(=O)[nH]c1=O	?	1.4%	3.1	-1.1%	-0.7%	9.5
CCOC(=O)c1ccc(NC(=O)c2ccc(=O)n(Cc3cccc(C)c3)c2)cc1	nt	16.4µM*	-2.9	20.6µM*	-4.1%	nt
CCOC(=O)C1CCCN(C(=O)CN2C(=O)C(CC)Oc3ccc(C)cc32)C1 (configuration not stated)	27.8	-16.1%	18.6	?	0.0%	20.7
CC(C)CC(=O)N1CCN(Cc2ccc(C(F)(F)F)cc2)CC1	-5.6	?	8.6	?	-0.1%	5.1
CCOC(=O)C1CCN(C(=O)C2(NC(=O)NC3CCCCC3)CCCCC2)CC1	21.1	-1.7%	-7.7	-1.9%	1.0%	-4.2
COc1ccccc1-c1cc(C(=O)N/N=C/c2cccs2)c2ccccc2n1	-3.2	?	-30.8	?	-13.0%	-78.1*
Cc1cccc(-n2c(SCC(=O)NCc3ccc4c(c3)OCO4)nc3ccccc3c2=O)c1	-15.8	?	5.4	?	-5.5%	9.4
Cc1ccc(NC(=O)CCN2C(=O)NC3(CCCC3)C2=O)c(C)c1	-13.5	3.26µM*	-2.4	-1.7%	-2.9%	?
N#Cc1ccc(C(=O)Nc2cccc(NC(=O)c3ccco3)c2)c(F)c1	?	?	-7.5	?	3.8%	-10.6
O=C(NCC(c1ccco1)N1CCN(c2ccccc2)CC1)C(=O)NC1CCCCC1 (configuration not stated)	6.4	-27.5%	36.7*	-28.7%	1.6%	3.3
O=C(COC(=O)/C=C/c1ccccc1)NNC(=O)c1ccccc1F	10.3	8.0%	-1.1	-12.5%	0.9%	41.1
O=[N+]([O-])c1ccc(OCCO)c(P(=O)(c2ccccc2)c2ccccc2)c1	-14.5	-19.8%	6.6	15.2%	nt	5.2
N#Cc1c(NCCCO)nc(-c2ccco2)c2c1CCCC2	-6.2	?	-10.1	?	28.2µM*	0.0
Cc1c(C(=O)N(Cc2ccc(N(C)C)cc2)CC2CCCO2)oc2ccc(Br)cc12 (configuration not stated)	nt	?	-0.5	?	-2.2%	nt
Cc1ccc2c(c1C)NC(=O)C21N2CCCC2C(C(=O)c2ccc3ccccc3c2)C12C(=O)Nc1ccccc12 (configuration not stated)	?	11.6µM*	-18.5	23.1µM*	-0.5%	-5.9
NC(=O)CSc1nc2c(sc(=S)n2-c2ccccc2)c(=O)[nH]1	11.6	0.6%	8.2	-0.6%	nt	7.7
CCCC(C)(C)C(=O)N1CCC1(C)C(=O)Nc1ccc(OC)c(OC)c1 (configuration not stated)	0.0	?	-1.8	-26.3%	2.2%	19.0
COc1ccc(-c2cn[nH]c2-c2ccc(O)cc2O)cc1OC	11.8	?	7.1	-1.7%	nt	-18.6
O=C(C1=C[C@@H](c2ccc(Br)cc2)C[C@@H](OCc2ccc(CO)cc2)O1)N1CCN(Cc2ccc3c(c2)OCO3)CC1	-25.2	18.4µM*	-12.7	?	0.6%	-63.2*
COC(=O)C1=C(C)OC(N)=C(C#N)C1c1cccnc1 (configuration not stated)	4.6	?	-3.4	20.6µM*	-0.2%	2.5
